Screening data as filed in PubChem.
Most compounds without a hit are left out; they make up all but 2.3% or so of the library.
CHO-K1 Ca antag – M1 antagonist counterscreen hit in parental CHO-K1 cells | AID 602250 | ATP-induced calcium, Fluo-8 fluorescence | 360,000 tested, 0.6% active | inhibition, % at 3 µM;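 active means inhibition above a per-plate cutoff, the plate's mean sample inhibition plus 3 SD, cut at about 24% in these data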;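 further: 0% = DMSO plus EC80 ATP and 100% = DMSO alone without ATP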
CHRM1 PAM – positive allosteric modulators of human M1 muscarinic receptor; P11229; CHO-K1 hM1, Fluo-8 calcium fluorescence, ACh EC20; 0% = ACh EC20, 100% = maximal ACh; activation, % at 3 µM; 360,000 tested, 0.088% active; in the data active means activation above about 19%, passing the limit was not always enough
Target sequence (P11229 whole entry, looked up): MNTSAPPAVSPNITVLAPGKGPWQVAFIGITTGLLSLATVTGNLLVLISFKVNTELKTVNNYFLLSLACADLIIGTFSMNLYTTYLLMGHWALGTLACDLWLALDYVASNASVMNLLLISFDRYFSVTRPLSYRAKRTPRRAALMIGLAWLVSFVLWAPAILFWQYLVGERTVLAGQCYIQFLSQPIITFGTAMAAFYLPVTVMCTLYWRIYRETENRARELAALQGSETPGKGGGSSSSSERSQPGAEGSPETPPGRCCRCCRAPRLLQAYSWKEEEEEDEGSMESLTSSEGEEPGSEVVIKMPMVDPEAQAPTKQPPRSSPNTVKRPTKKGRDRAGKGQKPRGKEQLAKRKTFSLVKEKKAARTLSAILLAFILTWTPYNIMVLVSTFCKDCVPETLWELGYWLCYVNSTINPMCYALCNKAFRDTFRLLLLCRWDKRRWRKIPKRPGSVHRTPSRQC
CHRM1 agonist – activates human CHRM1 receptor; P11229; CHO-K1 hM1, Fluo-8 calcium fluorescence, agonist mode; 0% DMSO, 100% acetylcholine EC100; activation, % at 3 µM; 360,000 tested, 0.33% active;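 active means activation above the run's mean compound activation plus 3 SD, cut at about 16% in these data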;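 further: peak over basal fluorescence ratio within a 140 s kinetic read after compound addition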
M1 ag parental – counter-screen for M1 agonists: effect in parental CHO-K1 cells; Fluo-8 calcium fluorescence; scaled to maximal ATP response, vehicle zero; AID 602248; activation, % at 3 µM; 360,000 tested, 0.48% active; in the data active means activation above about 15%;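 further: untransfected CHO-K1 host cells lacking M1 receptor as counterscreen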
CHO-K1 Ca PAM – counter-screen for M1 PAMs: effect in parental CHO-K1 cells | ATP EC20, Fluo-8 calcium fluorescence; 0% at ATP EC20, 100% at ATP max | activation, % at 3 µM | 360,000 tested, 0.02% active | AID 602247;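 active means activation above the run cutoff, the mean activation of all test compounds plus 3 SD, cut at about 40% in these data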;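 further: peak over basal fluorescence ratio in a 140 s read after ATP addition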
CHRM1 antagonist – human CHRM1 antagonism. inhibition, % at 3 µM. 360,000 tested, 1.3% active. CHO-K1 hM1, Fluo-8 calcium fluorescence, ACh EC80 antagonist. P11229;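 active means percent inhibition above its own plate's cutoff, namely the mean of that plate's compound wells plus 3 SD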;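 further: peak over basal fluorescence ratio during 140 s after agonist addition; 0% = ACh EC80 plus DMSO and 100% = DMSO alone without agonist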
* hit, by the source's call.

`Cc1noc(C)c1COc1ccc(C(=O)OCC(N)=O)cc1` gave CHO-K1 Ca antag 27*, CHRM1 PAM -7, CHRM1 agonist -4, M1 ag parental 0, CHO-K1 Ca PAM -16 and CHRM1 antagonist 6.
O=C1Nc2cc(C(=O)NCCCN3CCCC3)ccc2S/C1=C/c1ccccc1F was read as CHO-K1 Ca antag 3, CHRM1 PAM 6, CHRM1 agonist -6, M1 ag parental 0, CHO-K1 Ca PAM 24 and CHRM1 antagonist -11.
Cc1ccccc1CN1CCN(CC2CC3C=CC2C3)CC1 (stereo not given) was read as CHO-K1 Ca antag 4, CHRM1 PAM -21, CHRM1 agonist -6, M1 ag parental 0, CHO-K1 Ca PAM -3 and CHRM1 antagonist 54*.
For CC(C)(C)C1CCC(=O)N(CCOc2ccccc2)CC1 (stereo not given) the results were CHO-K1 Ca antag -7, CHRM1 PAM 0, CHRM1 agonist -3, M1 ag parental -1, CHO-K1 Ca PAM -3 and CHRM1 antagonist 4.
CCOP(=O)(OCC)C(NC(=O)Nc1ccc(Cl)cc1)c1ccccc1 (stereo not given) was read as CHO-K1 Ca antag -4, CHRM1 PAM 4, CHRM1 agonist -5, M1 ag parental 2, CHO-K1 Ca PAM 24 and CHRM1 antagonist 4.
NNC(=O)[C@H](Cc1ccccc1)NC(=O)Nc1ccc2c(c1)OCCO2 was read as CHO-K1 Ca antag -4, CHRM1 PAM -22, CHRM1 agonist -7, M1 ag parental 0, CHO-K1 Ca PAM -13 and CHRM1 antagonist 36*.
`CN(CC(=O)Nc1cccc(F)c1)C(=O)/C=C/c1cn(Cc2ccccc2)nc1-c1cccnc1` gave CHO-K1 Ca antag 0, CHRM1 PAM 1, CHRM1 agonist -7, M1 ag parental 2, CHO-K1 Ca PAM 13 and CHRM1 antagonist -3.
O=S(=O)(Nc1ccc(-c2csc(-c3ccccc3)n2)cc1)c1ccc(F)cc1 was read as CHO-K1 Ca antag -17, CHRM1 PAM 7, CHRM1 agonist -4, M1 ag parental 1, CHO-K1 Ca PAM 15 and CHRM1 antagonist -12.
For CCCCN1CCCCC1C(=O)Nc1c(C)cc(C)cc1C (stereo not given) the results were CHO-K1 Ca antag 30*, CHRM1 PAM 8, CHRM1 agonist -5, M1 ag parental 0, CHO-K1 Ca PAM 0 and CHRM1 antagonist 9.
For NS(=O)(=O)c1ccc(NC(=O)CSc2nnc(Cc3cccs3)n2-c2ccccc2)cc1 the results were CHO-K1 Ca antag -2, CHRM1 PAM 1, CHRM1 agonist -4, M1 ag parental 0, CHO-K1 Ca PAM 7 and CHRM1 antagonist -2.
Screening O=S(=O)(Nc1cccnc1)c1ccccc1 returned CHO-K1 Ca antag -6, CHRM1 PAM 13, CHRM1 agonist -6, M1 ag parental 0, CHO-K1 Ca PAM 8 and CHRM1 antagonist -12.
`O=C(O)c1cc([N+](=O)[O-])ccc1NCCCc1ccccc1` gave CHO-K1 Ca antag 7, CHRM1 PAM -2, CHRM1 agonist 18*, M1 ag parental 1, CHO-K1 Ca PAM 2 and CHRM1 antagonist -24.
For Cc1c(NC(=S)Nc2ccc(Cl)cc2)c(=O)n(-c2ccccc2)n1C the results were CHO-K1 Ca antag -17, CHRM1 PAM 3, CHRM1 agonist -3, M1 ag parental 0, CHO-K1 Ca PAM 5 and CHRM1 antagonist -5.
Screening COC1OC(CO)C(O)C(O)C1O (stereo not given) returned CHO-K1 Ca antag 7, CHRM1 PAM -6, CHRM1 agonist -1, M1 ag parental 0, CHO-K1 Ca PAM -12 and CHRM1 antagonist -2.
Screening O=C(NCCCN1CCc2ccccc2C1)Nc1ccc(Br)cc1 returned CHO-K1 Ca antag -4, CHRM1 PAM -14, CHRM1 agonist -1, M1 ag parental 6, CHO-K1 Ca PAM 19 and CHRM1 antagonist 44*.
Cc1cc(C)cc(NCc2cc3c(cc2[N+](=O)[O-])OCO3)c1 was read as CHO-K1 Ca antag -2, CHRM1 PAM 1, CHRM1 agonist -8, M1 ag parental 0, CHO-K1 Ca PAM -8 and CHRM1 antagonist -9.
For Fc1c(F)c(-n2nnc3ccccc32)c(F)c(F)c1Cl the results were CHO-K1 Ca antag -6, CHRM1 PAM 2, CHRM1 agonist -1, M1 ag parental -1, CHO-K1 Ca PAM -5 and CHRM1 antagonist -5.
C=CCn1c(-c2csc3c2CCC(C)C3)n[nH]c1=S (stereo not given) was read as CHO-K1 Ca antag 7, CHRM1 PAM -13, CHRM1 agonist -13, M1 ag parental 0, CHO-K1 Ca PAM -7 and CHRM1 antagonist 0.
`COc1ccccc1N(C)S(=O)(=O)c1ccc(C(=O)NCc2ccccc2CN2CCCC2)cc1` gave CHO-K1 Ca antag -14, CHRM1 PAM -14, CHRM1 agonist -6, M1 ag parental 4, CHO-K1 Ca PAM 13 and CHRM1 antagonist 36*.
O=C(OCCN1CCCC1)C1(c2ccccc2)CCCC1 was read as CHO-K1 Ca antag -1, CHRM1 PAM -23, CHRM1 agonist -5, M1 ag parental 1, CHO-K1 Ca PAM 21 and CHRM1 antagonist 99*.
`O=C(NN1CCCCC1)c1ccc(COc2ccc(Cl)cc2)cc1` gave CHO-K1 Ca antag -7, CHRM1 PAM 9, CHRM1 agonist -3, M1 ag parental 2, CHO-K1 Ca PAM 16 and CHRM1 antagonist -5.
C(#CCN1CCCC1)CC(c1ccccc1)c1ccccc1 was read as CHO-K1 Ca antag -8, CHRM1 PAM -32, CHRM1 agonist -13, M1 ag parental 7, CHO-K1 Ca PAM 3 and CHRM1 antagonist 100*.
Screening NC(=O)C1CCN(C(=O)/C(=C/c2ccccc2)NC(=O)c2ccccc2)CC1 returned CHO-K1 Ca antag -15, CHRM1 PAM 5, CHRM1 agonist -3, M1 ag parental 1, CHO-K1 Ca PAM 25 and CHRM1 antagonist -12.
For CCCCCCOC(=O)C[N+](C)(C)CCOC1CC2CCC1(C)C2(C)C (stereo not given) the results were CHO-K1 Ca antag -2, CHRM1 PAM 10, CHRM1 agonist -3, M1 ag parental 0, CHO-K1 Ca PAM 3 and CHRM1 antagonist -5.
For CC12CCC(=O)N1C(C(=O)NNC(=O)COc1ccc(Br)cc1)CS2 (stereo not given) the results were CHO-K1 Ca antag 17, CHRM1 PAM -11, CHRM1 agonist -2, M1 ag parental 0, CHO-K1 Ca PAM -31 and CHRM1 antagonist 33*.
`O=C(COc1ccc(S(=O)(=O)N2CCOCC2)cc1)NCc1ccccc1` gave CHO-K1 Ca antag 22, CHRM1 PAM -7, CHRM1 agonist -2, M1 ag parental 0, CHO-K1 Ca PAM -16 and CHRM1 antagonist 29*.
